The values below come from PubChem BioAssay (NCATS).

Assay [1] concerns the target 3',5'-cyclic-AMP phosphodiesterase 4B (Homo sapiens) (UniProt Q07343). The assay is described as follows: qHTS Assay for Inhibitors of PDE-IV (AID 607; active means well fitted activation curve with a large enough effect in the main read-out, with a control signal flat, not every such curve was filed as active; further: % of control where 0% means no effect). The gist of the method: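 HEK293 ACTOne cells with CNG channel (1000/well), endogenous PDE4; membrane potential dye, compounds up to 22.9 uM final. Fluorescence Ex 535/Em 590; RO 20-1724 (100 uM final) as reference.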
Background: qHTS replaces the single test concentration by a dilution series.

The nature of assay [2]: Cellular Toxicity (caspase-3) HepG2 (AID 654).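 Further: cells exposed to compound for 16 hours before reading; 0% = DMSO alone and 100% = caspase signal from 100 µM tamoxifen.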 In short, it runs like this:
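Luminescent Caspase-Glo 3/7 readout after 16 hr compound exposure of human hepatocellular carcinoma HepG2 cells at 37 °C; qHTS concentration-response, normalized DMSO = 0%, 100 uM tamoxifen = 100%; AC50 by standard Hill equation.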

Assay [3] can be described thus: Cellular Toxicity (caspase-3) Jurkat (AID 655).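 Further: cells exposed to compound for 16 h at 37 °C before reading.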 Particulars: Jurkat caspase-3 activation, luminescence; caspase-3 activation: at 92.2 µM (top of the series), DMSO = 0%, tamoxifen = 100%. In short, it runs like this:
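Jurkat cells (5000/well) in complete medium exposed 16 h at 37 C; caspase-3/7 activity read by Caspase-Glo luminescence after 20 min at room temperature. Normalized to DMSO and 100 uM tamoxifen; AC50 from Hill fits.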

A short description of assay [4]: Cellular Toxicity (caspase-3) HUV-EC-C (AID 656). The gist of the method: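 HUV-EC-C cells (1000/well) in complete medium, compound-treated 16 h at 37 °C; caspase-3/7 activity read by Caspase-Glo 3/7 luminescence. Normalized to DMSO (basal) and 100 uM tamoxifen (100%); AC50 from Hill-equation concentration-response fits.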
A short description of assay [5]: Cellular Toxicity (caspase-3) SHSY5Y (AID 657). The gist of the method:
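SH-SY5Y human neuroblastoma cells, 1500/well, exposed to compound for 16 hours at 37 °C in complete medium. Caspase-3/7 activity read by Caspase-Glo luminescence after 1 hr at room temperature, normalized to DMSO and 10 uM staurosporine; AC50 from Hill fit.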

Assay [6] is described as follows: Cellular Toxicity (caspase-3) BJ (AID 658).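 Further: 0% = DMSO basal and 100% = 10 µM staurosporine.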 In short, it runs like this:
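qHTS, BJ fibroblasts, 1000 cells/well; 5 hr preincubation, 16 hr compound, 37 °C; Caspase-Glo 3/7 reagent, 1 hr RT; luminescence. DMSO = 0%, 10 uM staurosporine = 100%. Hill-equation AC50.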

Assay [7] in a line: Cellular Toxicity (caspase-3) MRC-5 (AID 659).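 Further: 0% = DMSO basal and 100% = 10 µM staurosporine.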 The gist of the method:
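MRC-5 fibroblasts, 1500/well; 16 h cpd, 37 °C; Caspase-Glo 3/7, 1 h RT; lumi read. Norm: DMSO = 0%, 10 uM staurosporine = 100%. Hill-fit AC50 from qHTS conc-response.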

Assay [8] in a line: Cellular Toxicity (caspase-3) SK-N-SH (AID 661).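 Further: 0% = DMSO basal and 100% = 10 µM staurosporine.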 The gist of the method:
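Luminescent Caspase-Glo 3/7 read-out after 16 hr compound exposure of SK-N-SH neuroblastoma cells at 37 °C. Signal increase normalized to DMSO (basal) and 10 uM staurosporine (100%); AC50 from Hill equation fits of qHTS concentration-response data.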

A short description of assay [9]: Cellular Toxicity (caspase-3) H-4-II-E (AID 663).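 Further: cells exposed to compound for 16 hr before readout.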 Particulars: H-4-II-E rat hepatoma, scaled: DMSO 0%, 100 µM tamoxifen 100%; at 92.2 µM (top of the series). In short, it runs like this: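 H-4-II-E rat hepatoma, 1500 cells/well, 5 hr settle at 37 °C; compound 16 hr, 37 °C, complete medium; Caspase-Glo 3/7, 20 min RT; luminescence. DMSO = 0%, 100 uM tamoxifen = 100%; Hill-equation AC50.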

The nature of assay [10]: Cellular Toxicity (caspase-3) Hek293 (AID 664).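 Further: cells exposed to compound for 16 h at 37 °C before readout.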 In short, it runs like this: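 Luminescent Caspase-Glo 3/7 readout (aminoluciferin release) in HEK293 cells after 16 h compound treatment, 37 °C. Normalization: DMSO = basal, 100 uM tamoxifen = 100% stimulation. Concentration-response fitted with standard Hill equation for AC50.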

Unmarked numbers belong to inactive results. Records with an inconclusive call do not appear. Activity calls are given as the source filed them. Unless noted, the call rests on the fitted dose curve; in most records, active means well fitted curve in the direction sought with a large enough effect; inconclusive means small, poorly fitted or top-dose-only effect, or another doubt; inactive means no such curve, though single readings can be large; an effect the other way counts as inactive or inconclusive.

Chain of 3',5'-cyclic-AMP phosphodiesterase 4B (Homo sapiens) (Q07343 whole entry, looked up): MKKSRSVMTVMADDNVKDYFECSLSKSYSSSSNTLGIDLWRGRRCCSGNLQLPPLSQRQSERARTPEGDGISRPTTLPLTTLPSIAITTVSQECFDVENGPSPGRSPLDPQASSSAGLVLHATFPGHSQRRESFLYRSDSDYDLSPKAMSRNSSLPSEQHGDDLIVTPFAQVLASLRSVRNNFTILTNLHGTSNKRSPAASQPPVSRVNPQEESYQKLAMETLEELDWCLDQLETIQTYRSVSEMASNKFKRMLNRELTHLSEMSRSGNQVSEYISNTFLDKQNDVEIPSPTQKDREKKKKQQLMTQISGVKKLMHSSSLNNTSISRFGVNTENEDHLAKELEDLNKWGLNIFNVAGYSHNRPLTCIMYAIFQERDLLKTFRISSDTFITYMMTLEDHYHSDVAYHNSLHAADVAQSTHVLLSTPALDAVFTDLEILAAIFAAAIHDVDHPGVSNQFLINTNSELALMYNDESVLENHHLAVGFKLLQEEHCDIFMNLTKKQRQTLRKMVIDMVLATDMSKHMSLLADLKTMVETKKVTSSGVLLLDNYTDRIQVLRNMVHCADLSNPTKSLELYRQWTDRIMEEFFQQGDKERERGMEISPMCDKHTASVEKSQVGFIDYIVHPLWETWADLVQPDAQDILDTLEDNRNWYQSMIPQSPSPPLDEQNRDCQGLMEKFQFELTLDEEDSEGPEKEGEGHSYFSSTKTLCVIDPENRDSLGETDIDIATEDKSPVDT

On to `O=P1(NCCCl)OCCCN1CCCl` (configuration not stated), for which the result in assay [1] was inactive.

With `C=C(C)[C@H]1Cc2c(ccc3c2O[C@@H]2COc4cc(OC)c(OC)cc4[C@@H]2C3=O)O1`, the outcome in assay [1] was inactive.

As for `O=c1[nH]c2ccccc2n1C1CCN(CCCC(c2ccc(F)cc2)c2ccc(F)cc2)CC1`, in assay [1], the result was inactive.

Consider `c1ccc2c(c1)Nc1ccccc1S2`, for which the Potency entry in [2] and in assay [5] was “inactive” throughout. The caspase-3 activation was 0.561% in assay [3] and -0.251% in assay [9]. Moreover, the molecule was called inactive in assay [4], in assay [6], in [7], in assay [8] and in [10].

In the case of `Oc1ccccc1-c1ccccc1`, the Potency result in assay [2] and in assay [5] was “inactive” in each case. Moreover, the caspase-3 activation in assay [3] is 82.5% (active); in [9] it was -0.124%. Also, the molecule was called inactive in assay [4], in [6], in assay [7], in assay [8] and in [10].

With `COC1(CS(=O)c2ccccc2)CCN(CCc2c[nH]c3ccc(F)cc23)CC1` (configuration not stated), the molecule was called inactive in assay [1].

In the case of `Oc1ccc(Cl)cc1Cc1ccccc1`, the Potency entry in assay [2] and in [5] was “inactive” each time. In addition, the caspase-3 activation in [3] is 18.5%; in assay [9], 2.16%. Besides, the result in assay [4], in [6], in assay [7], in assay [8] and in assay [10] was inactive.

On to `CCn1cc(C(=O)O)c(=O)c2ccc(C)nc21`, for which, in assay [1], the call was inactive.

Turning to `CCOP(=S)(OCC)Oc1cc(C)nc(C(C)C)n1`, the Potency result in assay [2] and in assay [5] was “inactive” throughout. The caspase-3 activation in assay [3] was 1.42%; in [9], -0.387%. Also, the outcome in [4], in assay [6], in assay [7], in [8] and in assay [10] was inactive.

For the molecule `Cc1ccc(S(=O)(=O)N[C@@H](CCCCN)C(=O)CCl)cc1`, the molecule was called inactive in assay [1].

`OCCOc1ccccc1`: the Potency entry in assay [2] and in assay [5] was “inactive” throughout. Further, the figures for the caspase-3 activation in assay [3] and in [9] were -1.54% and -1.74%, respectively. Also, the molecule was called inactive in assay [4], in assay [6], in assay [7], in assay [8] and in [10].

With `Fc1ccc(C(OCCN2CCN(CCCc3ccccc3)CC2)c2ccc(F)cc2)cc1`, the molecule was classed as inactive in assay [1].
